The panel holds about 83,000 compounds, 20% with a hit somewhere; the sample as a whole holds those more often.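 Negative percent growth values reflect cell death: -40 means 40% of the cells present at the start died, and -100 means all died.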 Calls of active or inactive are those of the source. Rule for the calls: active = growth percent below 10; inactive = the rest.
How the values were obtained:
Assay in all cases: NCI-60 one-dose screen, 48 h (100 = growth as untreated, 0 = no growth, -100 = all killed)
[1] = system: HCT-15 colon; conditions: 10 µM unless noted
[2] = system: HT29 colon; conditions: 10 µM unless noted
[3] = system: SNB-75 CNS; conditions: 10 µM unless noted
[4] = system: SNB-19 CNS; conditions: 10 µM unless noted
[5] = system: PC-3 prostate; conditions: 10 µM unless noted
[6] = system: SK-MEL-5 melanoma; conditions: 10 µM unless noted
[7] = system: UACC-62 melanoma; conditions: 10 µM unless noted
[8] = system: LOX IMVI melanoma; conditions: 10 µM unless noted
[9] = system: SK-MEL-28 melanoma; conditions: 10 µM unless noted
[10] = system: SK-MEL-2 melanoma; conditions: 10 µM
[11] = system: EKVX NSCLC; conditions: 10 µM unless noted
[12] = system: SN12C renal; conditions: 10 µM unless noted
[13] = system: UO-31 renal; conditions: 10 µM unless noted
[14] = system: TK-10 renal; conditions: 10 µM unless noted
[15] = system: ACHN renal; conditions: 10 µM unless noted
[16] = system: CAKI-1 renal; conditions: 10 µM unless noted
[17] = system: CCRF-CEM leukemia; conditions: 10 µM unless noted
[18] = system: MOLT-4 leukemia; conditions: 10 µM unless noted
[19] = system: A498 renal; conditions: 10 µM unless noted
[20] = system: U251 CNS; conditions: 10 µM unless noted

SMILES | growth [1] | growth [2] | growth [3] | growth [4] | growth [5] | growth [6] | growth [7] | growth [8] | growth [9] | growth [10] | growth [11] | growth [12] | growth [13] | growth [14] | growth [15] | growth [16] | growth [17] | growth [18] | growth [19] | growth [20]
C=C1C[C@H](O)[C@H](Br)C(C)(C)[C@@]12CCC(C)=C(Cl)C2 | -4.29% (active) | 3.04% (active) | 52.9% (inactive) | 40.7% (inactive) | 16.6% (inactive) | -60.8% (active) | -11.8% (active) | -5.6% (active) | 30.1% (inactive) | 6.3% (active) | 13.5% (inactive) | 22.6% (inactive) | 37.1% (inactive) | 31% (inactive) | 24.2% (inactive) | 16.3% (inactive) | 21.6% (inactive) | -8.16% (active) | – | –
CN1CCN(c2nc(NCCNc3ccnc4cc(Cl)ccc34)c3ccccc3n2)CC1 | 16.1% (inactive) | 0.651% (active) | 74.7% (inactive) | 34.8% (inactive) | 30.4% (inactive) | -97.5% (active) | -55.1% (active) | -56% (active) | -58.5% (active) | -45.5% (active) | 52.3% (inactive) | 10.9% (inactive) | -9.51% (active) | 16.5% (inactive) | 5.61% (active) | – | 3.19% (active) | 6.2% (active) | 102% (inactive) | –
O=c1[nH]c([C@@H]2CCCN2)nc2c1oc1ccc(Cl)cc12 | 66.3% (inactive) | 43.9% (inactive) | 7.8% (active) | 74.8% (inactive) | 58% (inactive) | 51.2% (inactive) | 78.5% (inactive) | 39% (inactive) | 78.8% (inactive) | – | 61.4% (inactive) | 81.3% (inactive) | 58.4% (inactive) | 52.3% (inactive) | 71.5% (inactive) | 42.4% (inactive) | 63.1% (inactive) | 68.4% (inactive) | 6.25% (active) | –
NC(=O)N1N=C(c2ccc(Cl)cc2)CC1c1cn(-c2ccccc2)nc1-c1ccc(Cl)cc1 (centres undefined) | 72% (inactive) | – | -10.5% (active) | 44% (inactive) | 52.8% (inactive) | 79% (inactive) | 61.7% (inactive) | 55.9% (inactive) | 78.4% (inactive) | 74.3% (inactive) | 58.1% (inactive) | 61.9% (inactive) | 21.5% (inactive) | 43.2% (inactive) | 26.1% (inactive) | 67.7% (inactive) | 85.2% (inactive) | 62.9% (inactive) | 71.1% (inactive) | 46% (inactive)
CC(=O)NCC(=O)N1[C@@H]2CC[C@H]1c1ccc(Nc3ncc(C(F)(F)F)c(NC4CCC4)n3)cc12 | 26.8% [2.5 µM] (inactive) | 14.1% [2.5 µM] (inactive) | 19.7% [2.5 µM] (inactive) | 73.9% [2.5 µM] (inactive) | 57.2% [2.5 µM] (inactive) | 58.1% [2.5 µM] (inactive) | 56.3% [2.5 µM] (inactive) | 22% [2.5 µM] (inactive) | 70.8% [2.5 µM] (inactive) | – | 69.1% [2.5 µM] (inactive) | 37.8% [2.5 µM] (inactive) | 2.84% [2.5 µM] (active) | 43.7% [2.5 µM] (inactive) | 38.6% [2.5 µM] (inactive) | 20.5% [2.5 µM] (inactive) | – | 20% [2.5 µM] (inactive) | 14.7% [2.5 µM] (inactive) | –
Nc1nc(N)c2nc(-c3cccc(O)c3)c(-c3cccc(O)c3)nc2n1 | 92% (inactive) | 68% (inactive) | 39.9% (inactive) | 70.8% (inactive) | 76.6% (inactive) | 89.1% (inactive) | 83% (inactive) | 89.6% (inactive) | 85.2% (inactive) | – | 82.2% (inactive) | – | 65.9% (inactive) | 80.9% (inactive) | 69.3% (inactive) | 67.7% (inactive) | 66.3% (inactive) | 90.6% (inactive) | – | –
O=C(Nc1ccc(N=Nc2ccccc2)cc1)c1cccc2ccccc12 | 21.8% (inactive) | 35.4% (inactive) | 39.3% (inactive) | 67.3% (inactive) | 54.8% (inactive) | 59% (inactive) | 34.6% (inactive) | 64.4% (inactive) | 67.5% (inactive) | 56.4% (inactive) | 71.5% (inactive) | 78.8% (inactive) | 68.3% (inactive) | 76.2% (inactive) | 77.5% (inactive) | 70.8% (inactive) | 49.8% (inactive) | 37.2% (inactive) | – | –
O=S1(=O)OC(c2ccc(O)c(Cl)c2)(c2ccc(O)c(Cl)c2)c2ccccc21 | 102% (inactive) | 123% (inactive) | 78.4% (inactive) | 103% (inactive) | 77.8% (inactive) | 95.9% (inactive) | 99.5% (inactive) | 100% (inactive) | 114% (inactive) | – | 112% (inactive) | 97% (inactive) | – | 100% (inactive) | – | 90.2% (inactive) | 102% (inactive) | 109% (inactive) | 90.3% (inactive) | –
CC(=O)O[C@]1(C)C[C@H](O)[C@]2(O)C=CO[C@H](O[C@@H]3O[C@H](CO)[C@@H](O)[C@H](O)[C@H]3O)[C@@H]21 | 99.1% (inactive) | 103% (inactive) | 83.3% (inactive) | 99.6% (inactive) | 103% (inactive) | 103% (inactive) | 100% (inactive) | 105% (inactive) | 112% (inactive) | – | 92.7% (inactive) | 101% (inactive) | – | 95.9% (inactive) | 108% (inactive) | 102% (inactive) | 109% (inactive) | 97.5% (inactive) | 110% (inactive) | –
Cn1cc(-c2cnn3c(N)c(Br)c([C@@H]4CCCNC4)nc23)cn1 | 60.6% (inactive) | 23% (inactive) | 20.5% (inactive) | 52.1% (inactive) | 42.8% (inactive) | 28.6% (inactive) | 63.7% (inactive) | 22% (inactive) | 72.5% (inactive) | – | 58.7% (inactive) | 37.6% (inactive) | 28% (inactive) | 33.4% (inactive) | 19.8% (inactive) | 17.3% (inactive) | 19.9% (inactive) | 7.79% (active) | -8.93% (active) | –
CCN(CC)Cc1cc(Nc2cc(C(F)(F)F)c(C#N)c3nc4ccccc4n23)ccc1O | 6.22% (active) | 5.33% (active) | 13.5% (inactive) | 18.5% (inactive) | 6.16% (active) | -36.4% (active) | 9.53% (active) | 12.2% (inactive) | 29.6% (inactive) | 4.36% (active) | 15.8% (inactive) | 5.86% (active) | -17.4% (active) | 10.6% (inactive) | 4.68% (active) | 6.96% (active) | 5.56% (active) | 4.11% (active) | -14.2% (active) | –
O=C(CNc1nnc(-c2ccc(Cl)cc2)o1)Nc1ccc(-c2nc3ccccc3s2)cc1 | 89.6% (inactive) | 95.7% (inactive) | 85.8% (inactive) | 90.6% (inactive) | 88.6% (inactive) | 92.1% (inactive) | 86.1% (inactive) | -43.1% (active) | 117% (inactive) | – | 104% (inactive) | 94.5% (inactive) | 73.3% (inactive) | 91.7% (inactive) | 112% (inactive) | 100% (inactive) | 53.3% (inactive) | 33.2% (inactive) | – | –
CCOc1cc2ncc(C#N)c(Nc3ccc(F)c(Cl)c3)c2cc1NC(=O)/C=C/CN(C)C | -31.1% (active) | -35.3% (active) | -98.5% (active) | -26.6% (active) | -1.37% (active) | -94.5% (active) | – | -72.3% (active) | -75.4% (active) | – | -22% (active) | -51.7% (active) | -92.2% (active) | -75.9% (active) | -94.3% (active) | -59.6% (active) | 0.208% (active) | -26% (active) | -3.54% (active) | –
Oc1ccc(/C=N/Nc2nnc(N/N=C/c3ccc(O)cc3O)c3ccccc23)c(O)c1 | 7.14% (active) | -35.3% (active) | -46.9% (active) | -1.04% (active) | -50.8% (active) | -17.7% (active) | -94.8% (active) | -51.4% (active) | -43.3% (active) | -58% (active) | -18.4% (active) | -28% (active) | 0% (active) | 10.5% (inactive) | -3.24% (active) | – | -51.4% (active) | -26.9% (active) | -61.1% (active) | –
CCc1nc2cc(/C=C/C(=O)NO)ccc2c(=O)n1CCc1ccc(OC)cc1 | 25.2% (inactive) | 6.61% (active) | 24.1% (inactive) | 35.9% (inactive) | 22.9% (inactive) | 0.923% (active) | -5.16% (active) | -21.8% (active) | 30% (inactive) | 47.4% (inactive) | 40.8% (inactive) | 24.9% (inactive) | 20.6% (inactive) | 2.16% (active) | 9.54% (active) | 13.4% (inactive) | 10.2% (inactive) | 5.41% (active) | -4.17% (active) | –
Cn1ccnc1C(=O)/C=C/c1ccc(CC(=O)Nc2ccc(C(F)(F)F)cc2)cc1 | -18.7% (active) | -2.78% (active) | 0.358% (active) | 4.97% (active) | 13.8% (inactive) | 56.9% (inactive) | 27.9% (inactive) | -49.4% (active) | 77.8% (inactive) | – | 14.9% (inactive) | 10% (active) | 22.1% (inactive) | 32.6% (inactive) | – | 33.5% (inactive) | 8.58% (active) | -7.88% (active) | 64.5% (inactive) | –
O=C(O)C1(Cc2cccc(Nc3nccs3)n2)CCC(Oc2cccc(Cl)c2F)CC1 (centres undefined) | 70.7% (inactive) | 62.8% (inactive) | 95.5% (inactive) | 75.4% (inactive) | 71.3% (inactive) | 70.3% (inactive) | 61.8% (inactive) | 74.6% (inactive) | 88.4% (inactive) | – | 90.9% (inactive) | 73.4% (inactive) | 73.5% (inactive) | 63.8% (inactive) | – | 66.9% (inactive) | 62.6% (inactive) | 67.4% (inactive) | 72% (inactive) | –

— PubChem BioAssay (NCI)
